This passage reports inhibition results from PubChem BioAssay AID1220 (Sanford-Burnham Center for Chemical Genomics, 2008).

Structures are written as SMILES. The campaign covered roughly 190,000 compounds. About 1,300 (0.68%) were called active. Rule as the data show it: active = inhibition above about 50%; inactive = the rest. The full list was thinned out, with actives kept by preference.

For this test, the target named is Mannose-6-phosphate isomerase (Homo sapiens) (UniProt P34949). Put plainly: human PMI inhibitors, high substrate, primary screen, biochemical, fluorescence intensity, high mannose 6-phosphate (AID 1220). The note with it: recombinant PMI enzyme, coupled fluorescence intensity; at 20 µM; hits give high values.
Mannose-6-phosphate isomerase (Homo sapiens), sequence (P34949 whole entry, looked up): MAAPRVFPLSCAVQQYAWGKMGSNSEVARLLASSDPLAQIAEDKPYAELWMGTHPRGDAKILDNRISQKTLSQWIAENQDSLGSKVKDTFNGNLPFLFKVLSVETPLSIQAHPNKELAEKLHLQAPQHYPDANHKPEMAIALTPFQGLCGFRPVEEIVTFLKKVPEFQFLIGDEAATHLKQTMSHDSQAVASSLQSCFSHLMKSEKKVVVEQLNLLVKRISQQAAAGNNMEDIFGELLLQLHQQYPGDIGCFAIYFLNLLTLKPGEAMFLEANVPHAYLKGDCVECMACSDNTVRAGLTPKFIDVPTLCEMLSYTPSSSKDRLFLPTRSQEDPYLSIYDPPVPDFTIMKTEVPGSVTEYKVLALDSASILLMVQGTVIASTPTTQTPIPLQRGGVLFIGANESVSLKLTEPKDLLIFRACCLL
On to `Oc1c(Cl)cc(Cl)cc1C=Nc1ccccc1N1CCCC1`, for which the inhibition was 33.7% (inactive). Next, `CS(=O)(=O)N(CC(=O)N1CCOCC1)c1ccc2c(c1)OCO2`: 1.8% (inactive); `CN(Cc1ccc(F)cc1)C(=O)CCc1nnc(-c2ccccc2)o1`: -0.8% (inactive). Next, `Cc1ccccc1NC(=O)c1c2c(nc3ccccc13)CCC2`: -4.6% (inactive); `CCOc1cc(N2CCOCC2)c(OCC)cc1NC(=O)CSc1cccc[n+]1[O-]`: 16.7% (inactive); `CCn1cc(S(=O)(=O)CC(=O)Nc2ccc(C)cc2)c2ccccc21`: -0.5% (inactive). Next, `Cc1ccc(-c2nnn(CC(=O)N(CC3CCCO3)C(C(=O)NCC3CCCO3)c3ccc(F)cc3)n2)o1` (centres undefined): 2.7% (inactive); `COc1cc([N+](=O)[O-])cc2cc(C(=O)NC(C)(C)C)c(=O)oc12`: 15.7% (inactive). For `c1ccc(COc2cccc(CNn3cnnc3)c2)cc1`, the inhibition is 0.5% (inactive). Next, `Cc1ccc(SCCNC(=O)CN(c2ccc3c(c2)OCO3)S(C)(=O)=O)cc1`: 13.2% (inactive). Next, `CC1(C(=O)NC2CCCCCCC2)CCC(=O)N1CCN1CCOCC1` (centres undefined): -8.6% (inactive); `C=CCOc1c(Br)cc(CNc2ccc(NC(=O)C(C)C)c(OC)c2)cc1OC`: 41.7% (inactive); `CCOC(=O)c1c(-c2ccc(C)s2)csc1NC(=O)c1ccco1`: 3.5% (inactive). `COCCNC(=O)CN(C(=O)Cn1nnc2ccccc21)c1ccc(F)c(Cl)c1`: the inhibition is -5.3% (inactive). Next, `O=C(Cc1ccccc1F)NCC(c1ccco1)N1CCCCC1` (centres undefined): -5.8% (inactive).

For `CC(C)CNC(=O)CSc1nc2scc(-c3ccccc3)c2c(=O)[nH]1`, the inhibition was -14.2% (inactive). Regarding `Cc1ccc2cccc(OC(=O)c3ccc4c(c3)OCCO4)c2n1`, the inhibition is 54% (active). For the compound `CCOc1ccc(N2CSC3=C(C#N)C(c4ccco4)CC(=O)N3C2)cc1` (centres undefined), the inhibition was -62.8% (inactive).

Take `CCSc1nc2ccc(OC)cc2cc1C#N`: the inhibition is 14.3% (inactive). Next, `Oc1c(C(Nc2ccccn2)c2cccnc2)cc(Cl)c2cccnc12` (centres undefined): 43.5% (inactive); `COc1ccc(CCN2CC(C#N)=C3c4cc(OC)c(OC)cc4CCN3C2)cc1OC`: 21.4% (inactive); `O=C(Nc1cccc2c1CCCC2)c1ccncc1`: -4% (inactive). As for `COc1cc(NC(=S)Nc2ncccc2C)cc(OC)c1OC`, the figure is 31% (inactive); as for `O=C(Oc1cccc2c(OC(=O)N3CCCC3)cccc12)N1CCCC1`, 57.3% (active); as for `CCN(CC)c1ccc(N2C(=O)c3ccccc3C2=O)cc1`, 4.2% (inactive). Next, `CN(C)S(=O)(=O)c1cc(NC(=O)Cn2ccsc2=N)ccc1Cl`: -0.6% (inactive).

Regarding `COc1ccc(C2C(C#N)=C(N)Oc3cc(C)n(CCN4CCOCC4)c(=O)c32)cc1OC` (centres undefined), the inhibition is -0.4% (inactive). Consider `Cc1cc(C)nc(N2N=C(c3ccccc3)CC2=O)n1`, for which the inhibition is 26.8% (inactive). Next, `COCCn1c(Br)nc2c1c(=O)n(C)c(=O)n2C`: 0.3% (inactive); `COc1cccc(CNC(=O)CC(NC(C)=O)c2ccccc2)c1` (centres undefined): 1% (inactive); `CCOC(=O)CNC(=O)Nc1ccccc1C(=O)OC`: -7.2% (inactive).

As for `COc1cc2c(C#N)c(N3CCOCC3)nc(N)c2c(N)n1`, the inhibition was 22% (inactive). As for `COC(=O)C1=C(C)N(C)C(=O)NC1c1cc2c(cc1[N+](=O)[O-])OCO2` (centres undefined), the figure is 42.7% (inactive); as for `CC(C)C(=O)NC(c1ccc([N+](=O)[O-])cc1)c1c(O)ccc2ccccc12` (centres undefined), 59.5% (active); as for `COc1cc(Br)cc(C=Nc2cccc(C(F)(F)F)c2)c1O`, 15.9% (inactive). Next, `COc1ccc(N(CC(=O)NCc2ccco2)S(=O)(=O)c2ccc(C)cc2)cc1`: 14.7% (inactive). Next, `CCn1c(C)cc(C=C2C(=O)c3ccccc3C2=O)c1C`: 20.2% (inactive); `CC1(C)CC(=O)C2=C(C1)N(c1ccc(F)cc1)C(N)=C(C#N)C2c1cccs1` (centres undefined): 28.6% (inactive); `COc1ccc(-c2nnn(CC(=O)N(Cc3ccccc3Cl)C(C(=O)NCC3CCCO3)c3ccco3)n2)cc1OC` (centres undefined): 23.8% (inactive). Turning to `O=C(Oc1ccc2ccc(O)cc2c1)C1CCCCC1`, the inhibition is 55% (active). As for `CCc1ccccc1OCc1nc2ccc(S(=O)(=O)N3CCOCC3)cc2[nH]1`, the figure is 9.5% (inactive); as for `CCOC(=O)C1=C(C)N(C)C(=O)NC1c1c(C)nn(-c2ccccc2)c1C` (centres undefined), 1.3% (inactive).

For `Cc1ccc2nc(C)/c(=N\O)c(C)nc2c1`, the inhibition was 2.2% (inactive). Next, `c1ccc(CCNc2ccnc3cc4ccccc4cc23)cc1`: 63.5% (active).

With `N#Cc1c(N2CCCCC2)nc(N)c2c(N)nc3c(c12)CC(c1ccccc1)O3` (centres undefined), the inhibition was 56.5% (active). As for `O=c1c2cc(Br)ccc2nc(-c2ccc([N+](=O)[O-])cc2)n1O`, the figure is -16.5% (inactive); as for `CC(=O)NC(=S)Nc1sc2c(c1C(N)=O)CCC(C)C2` (centres undefined), -3% (inactive). Next, `O=[N+]([O-])c1cc(-c2n[nH]c(-c3ccccc3)n2)cc([N+](=O)[O-])c1`: -4.6% (inactive); `Cc1ccc(NC(N)=S)cc1`: -4.6% (inactive); `O=C(CCN1CCCCC1)c1ccc2c(c1)OCCO2`: 43% (inactive). As for `COc1ccc(C(=O)N/N=C(\C)CC(=O)N2CCN(C=O)CC2)cc1`, the figure is -9.2% (inactive).

On to `Cc1c(CNC(=O)c2cnn3c2NC(c2ccc(Br)cc2)CC3C(F)(F)F)cnn1C` (centres undefined), for which the inhibition is 11.4% (inactive). Next, `Cc1cccc(NC(c2ccc(O)cc2)c2ccc3ccc(C)nc3c2O)n1` (centres undefined): 8.7% (inactive). Next, `CC12CC(NC(=O)N1c1cccc(C(=O)N3CCN(c4ccccn4)CC3)c1)c1ccccc1O2` (centres undefined): -3.4% (inactive); `CCCc1n(CC)c2ccccc2[n+]1CC(O)COC1CCCCC1` (centres undefined): -2.9% (inactive). As for `Clc1ccc(-c2ccc(C=Nc3ccc(N4CCOCC4)cc3)o2)cc1`, the figure is 24.7% (inactive); as for `Oc1ccc2c(c1)C1CCCC1(N1CCOCC1)O2` (centres undefined), 24.6% (inactive); as for `O=C(NCCc1ccccc1)c1ccccc1F`, 8.3% (inactive). With `CCn1c(C(C)NC(=O)Cc2ccccc2)nc2ccccc21` (centres undefined), the inhibition is -0.2% (inactive). Next, `O=C(CSc1ccc(Cl)cc1)Nc1cccc(-c2nc3ncccc3o2)c1`: -3.6% (inactive); `Cc1cc(N/N=C/c2ccc(O)c(C)c2O)nc(-c2ccccc2O)n1`: 33.4% (inactive); `O=c1c2c(nc3nc(NCc4ccccc4Cl)[nH]n13)CCC2`: -5.2% (inactive). Consider `O=C(Cn1cncn1)NCCC(c1ccccc1)c1ccccc1`, for which the inhibition was 5.2% (inactive). As for `COc1ccc(NC(=O)/C=C/c2ccc3c(c2)OCO3)cc1`, the figure is 8.9% (inactive); as for `CN(Cc1cc(=O)n2ccsc2n1)c1ccccc1`, -17.6% (inactive).

On to `CCN(CC)c1ccc(/C=N/N(c2ccccc2)c2ccccc2)c(O)c1`, for which the inhibition is 30% (inactive).

Turning to `Cc1nn(-c2ccccc2)c2[nH]c(=O)c(CNCc3ccc4c(c3)OCO4)cc12`, the inhibition was 2.9% (inactive). As for `Nc1cc(N)c(OCC(F)(F)F)cc1OCC(F)(F)F`, the figure is 55.8% (active). Next, `O=C(O)c1ccc(COc2ccc3ccccc3c2/C=C2/NC(=O)N(Cc3ccc(F)cc3)C2=O)cc1`: 52.7% (active). As for `Cc1c(Cl)cccc1Nc1nc(N)nc(CSCCO)n1`, the figure is -1.1% (inactive).

`O=C(O)c1cc(-c2ccc(/C=C3/SC(=S)N(Cc4ccccc4)C3=O)o2)ccc1Cl`: the inhibition was -34.8% (inactive). As for `CN1CCN(S(=O)(=O)c2ccc(NC(=O)c3csc4ccccc34)cc2)CC1`, the figure is -13.4% (inactive). As for `O=C(CCNC(=O)c1ccccc1)Oc1ccc([N+](=O)[O-])cc1`, the inhibition is -10.4% (inactive). As for `O=c1c(-c2nnc(SCc3ccc(Cl)cc3Cl)o2)cccn1Cc1ccccc1`, the figure is 7.2% (inactive); as for `CC1CCN(CC(=O)Nc2sc3c(c2C#N)CCC3)CC1`, -6.5% (inactive); as for `O=C(CN1C(=O)C2C3C=CC(C4CC34)C2C1=O)NCc1ccco1` (centres undefined), 13% (inactive). Next, `COc1cc(-c2n[nH]c(=S)n2-c2cc(C(F)(F)F)ccc2Cl)cc(OC)c1OC`: 8.8% (inactive); `O=C(Cn1ccc([N+](=O)[O-])n1)N1CCc2ccccc21`: 6.2% (inactive); `CCC(=O)Nc1ccc(Cl)c(NC(=O)c2ccc(Br)o2)c1`: 1.8% (inactive). As for `COc1ccc(N2C(=O)CC(Sc3nc4c(cc3C#N)CCC4)C2=O)cc1` (centres undefined), the figure is 57.1% (active); as for `CSc1nc2c(c(=O)n1C)SC(C)C2` (centres undefined), 4.1% (inactive); as for `CC(C)NS(=O)(=O)c1ccc(NC(=S)NC(=O)c2cccc([N+](=O)[O-])c2)cc1`, -2.9% (inactive). Consider `CCOc1cc(N2CCOCC2)c(OCC)cc1NC(=O)C(C)(C)C`, for which the inhibition was 27.9% (inactive). For `CCOC(=O)C1=C(CSc2nccn2C)NC(=O)NC1c1cc(C)ccc1C` (centres undefined), the inhibition was -2% (inactive).

Regarding `CC1(C)CC(=O)/C(=C(\O)c2ccccc2)C(=NCCc2ccccc2)C1`, the inhibition was -2.6% (inactive). As for `CCOc1ccc(N(C(=O)C2CCCO2)C2C=CS(=O)(=O)C2)cc1` (centres undefined), the figure is -4.8% (inactive). As for `Cc1ccc2c(c1)nnn2C1CCN(S(=O)(=O)c2ccc(C(=O)N3CC(C)CC(C)C3)cc2)CC1` (centres undefined), the figure is 10.4% (inactive); as for `CCOc1ccc(NC2CCN(C(C)=O)CC2)cc1`, 33.1% (inactive); as for `CC1CC1C(=O)OCC(=O)NCc1ccc(Cl)cc1Cl` (centres undefined), -7.7% (inactive). As for `COc1cc(NC(=S)NCCC(c2ccccc2)c2ccccc2)c(OC)cc1Cl`, the figure is 17.2% (inactive); as for `COc1cc(C(c2sc3nc(C)nn3c2O)N2CCc3ccccc3C2)cc(OC)c1OC` (centres undefined), 5.1% (inactive); as for `COC(=O)C1=C(C)OC(N)=C(C#N)C1c1ccccc1` (centres undefined), -8.8% (inactive).

With `CC(C)C/C(O)=C/c1nc2cc(Cl)ccc2oc1=O`, the inhibition is 55.1% (active). `CN1CCC(=NOc2ccc([N+](=O)[O-])cc2)CC1`: the inhibition is -6.9% (inactive). As for `CCC(=O)NC(=S)Nc1cccc(NC(=O)c2ccco2)c1`, the figure is 9.6% (inactive). Next, `CC(=O)Nc1ccc2c(c1)C(=O)c1ccccc1C2=O`: -69.9% (inactive). Next, `Cc1ccc(NC(=O)c2ccc(-n3cccn3)nc2)cc1`: 51.4% (active); `CC(C)c1onc(C(=O)NCc2cccs2)c1[N+](=O)[O-]`: -6.7% (inactive); `Cc1nn(-c2ccccc2)c(N2CCCC2)c1/C=N/NC(=O)c1ccccc1O`: -2.8% (inactive).
